According to PubChem BioAssay AID811 (The Scripps Research Institute Molecular Screening Center, 2007):
Screen size: about 16,000 compounds; about 10 (0.06%) were called active. Cut-off read from the data, not from the text of the source: active = inhibition above about 45%; inactive = the rest. This excerpt belongs to a sample that is enriched for actives.

biological target: Toll-like receptor 4 (Homo sapiens) (UniProt O00206); test: inhibitors of human TLR4-MyD88 binding (AID 811); conditions: Cell-based TLR4-MyD88 binding inhibition assay; at 10 µM; stronger effect = higher value
Sequence (O00206 whole entry, looked up): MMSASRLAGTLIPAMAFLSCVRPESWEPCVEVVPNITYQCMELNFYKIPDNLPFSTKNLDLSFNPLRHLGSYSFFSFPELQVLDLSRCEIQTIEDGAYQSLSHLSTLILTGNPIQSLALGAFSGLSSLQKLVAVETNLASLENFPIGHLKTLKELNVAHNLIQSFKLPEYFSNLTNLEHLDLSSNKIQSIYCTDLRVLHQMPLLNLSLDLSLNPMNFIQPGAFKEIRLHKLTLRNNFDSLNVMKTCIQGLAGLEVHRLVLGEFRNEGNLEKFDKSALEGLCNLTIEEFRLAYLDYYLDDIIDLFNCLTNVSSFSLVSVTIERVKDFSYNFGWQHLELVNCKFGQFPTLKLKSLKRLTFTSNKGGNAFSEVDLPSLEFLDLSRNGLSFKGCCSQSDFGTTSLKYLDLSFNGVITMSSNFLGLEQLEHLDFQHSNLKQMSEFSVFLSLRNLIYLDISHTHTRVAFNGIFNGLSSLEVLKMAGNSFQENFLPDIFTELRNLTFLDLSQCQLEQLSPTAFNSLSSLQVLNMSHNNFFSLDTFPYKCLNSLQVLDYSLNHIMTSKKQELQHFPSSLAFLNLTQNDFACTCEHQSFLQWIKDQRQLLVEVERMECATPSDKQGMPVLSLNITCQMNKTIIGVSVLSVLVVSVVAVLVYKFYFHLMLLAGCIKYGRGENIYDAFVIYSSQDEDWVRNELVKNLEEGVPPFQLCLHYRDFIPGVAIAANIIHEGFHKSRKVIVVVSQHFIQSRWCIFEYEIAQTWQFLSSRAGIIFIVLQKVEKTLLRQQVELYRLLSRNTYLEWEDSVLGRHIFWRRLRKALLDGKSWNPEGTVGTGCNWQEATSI

inhibition, inactive:
Cc1ccc(N=C2SC3(CC3)C(=O)N2c2ccc(C)cc2)cc1 -5.53%
NS(=O)(=O)c1cccc(NC(=O)c2ccccc2)c1 2.32%
Cc1noc(C)c1S(=O)(=O)Nc1cc(C(F)(F)F)ccc1N1CCOCC1 3.25%
N#CCSc1ccc2ccccc2c1 -1.93%
CCOc1ccc(C(N)=O)c(SCC(=O)O)c1 -4.29%
c1csc(-c2ccc(-c3ccon3)s2)c1 -1.22%
Cc1ccc(N(C)NC(=O)Nc2ccc(Cl)cc2)nn1 12.1%
Cc1ccc(S(=O)(=O)NNC(=O)c2ccccc2N)cc1 -4.45%
N#Cc1nccnc1N1CCN(c2ccccc2)CC1 10.5%
CCOc1cc(-c2cccs2)nc(N)n1 1.81%
Cn1c(CN2C(=O)CSc3ccc(C(F)(F)F)cc32)nnc1SCC(=O)c1ccccc1 -0.94%
O=C(O)CCC(=O)Nc1ccc2c(c1)OCCCO2 -5.34%
COc1cccc(OCc2ccccc2)c1C#N -5%
CC(=O)OCC(=O)[C@@]1(O)[C@H](C)CC2C3CCC4=CC(=O)C=CC4(C)C3=CCC21C (stereo not given in full) -5.02%
C/C(=N\O)C(C)(C)Nc1ccc(C(C)(C)C)cc1 0.91%
CCOC(=O)c1c(NS(=O)(=O)c2cccc3nsnc23)sc(C)c1C -17.3%
Cn1cccc1-c1n[nH]c(=S)n1-c1ccc(Cl)cc1Cl 9.51%
Cc1cc2nsnc2cc1Cl 0.39%
CC(C)(C)C(=O)NNC(=O)c1ccc(Oc2ccc(C3SCCS3)cc2)o1 -1.82%
O=S(=O)(Nc1ccc2[nH]ccc2c1)c1cccs1 14.7%
N/C(=N\OC(=O)c1ccc([N+](=O)[O-])o1)c1ccc(OCc2ccc(Cl)cc2)c(Cl)c1 -0.21%
Cn1cc(C(=O)c2ccc(Cl)cc2)cc1/C=C(\C#N)S(=O)(=O)c1ccc(C(F)(F)F)cn1 -4.67%
O=c1cc(-c2ccccc2)sc2ccc(Cl)cc12 5.03%
CCOC1=NC(C(F)(F)F)(C(F)(F)F)N=C(N2CCOCC2)O1 0.2%
N/C(Cc1ccc(F)cc1F)=N\OC(=O)c1cccc(C(F)(F)F)c1 2.07%
COC(C)(OC)c1ccc(C#N)c(=S)[nH]1 -5.59%
O=C(NNc1ccccc1C(F)(F)F)NS(=O)(=O)c1ccc(Cl)cc1 2.98%
O=C(CCSc1nc2ccccc2o1)N1CCc2cc([N+](=O)[O-])ccc21 -4.41%
O=S(=O)(CCN1CCC(C(F)(F)F)CC1)c1ccccc1 -7.12%
N#Cc1c(-c2cccs2)oc(-n2cccc2)c1-c1cc(Br)cs1 6.38%
Cc1cc(S(=O)(=O)Oc2ccc(OCc3ccccc3)cc2)c(C)cc1Cl 9.02%
OCCNc1nc2ccccc2[nH]1 -3.29%
CSc1nc(N)c2ccccc2n1 -9.58%
O=C(Oc1ccc(Cl)cc1)c1snnc1-c1ccccc1 -12.5%
N/C(=N\OC(=O)c1cccc(Cl)c1)c1ccc2nonc2c1 1.32%
FC(F)(F)c1cccc(NC(=S)NNc2nccc(C(F)(F)F)n2)c1 14.4%
O=C(NC(=O)c1ccno1)Nc1ccccc1Cl -1.38%
CC1=NCCNC(C)=C1N1CCOCC1 2.33%
CCOC(=O)c1sc(SC)c(-c2ccccc2)c1N 2.9%
N#Cc1c(C(F)(F)F)cc(-c2cccs2)nc1N1CCCCC1 -4.83%
COc1ccc(-c2csc(-c3cc(C)on3)n2)cc1 7.05%
CC1=CC(=O)C(CCC2=CC(=O)C(C)=CC2=O)=CC1=O -7.79%
Cc1cc(/C(N)=N/OC(=O)c2cccs2)c(-c2ccccc2)o1 3.39%
CCCCc1ccc(S(N)(=O)=O)cc1 -0.44%
Cc1ccc(CC(=O)c2cccnc2)cc1 3.89%
CCOC(=O)c1cc(Sc2ccccc2N)cc(C(=O)OCC)n1 -13.8%
Cc1onc(-c2ccccc2)c1CNS(=O)(=O)c1ccc(-c2ccccn2)s1 -0.5%
CCOC(=O)Cc1nnc(-c2ccc(Cl)cc2)o1 -0.7%
CC1(C)CCc2cc(-c3ccnc(SCC(=O)c4ccccc4)n3)ccc2O1 -13.2%
CN(C)C(=O)Nc1ccc(C(C)(C)C)cc1 -8.78%
COC(=O)CCN1CCc2cc(N=Nc3ccc(C(F)(F)F)cc3)ccc21 3.28%
Cc1onc(-c2ccccc2)c1C(=O)Nc1ccc(/C(C#N)=C/c2ccccn2)cc1 -8.57%
CCOCCOCCN(CC)c1ccc(N=Nc2c(C#N)cc([N+](=O)[O-])cc2C#N)c(NC(C)=O)c1 -2.49%
Cc1nc(C(F)(F)F)ccc1C(=O)NC1CCCc2ccccc21 (stereo not given) 0.52%
COc1ccc(OCCC(=O)NNC(=S)Nc2cc(Cl)ccc2Cl)cc1 -3.16%
O=C(Nc1ccc(I)cc1Cl)C(=S)NCc1cccs1 3.66%
Oc1[nH]c2ccc(F)cc2c1N=NC(=S)NC1CC2C=CC1C2 (stereo not given) -1.4%
O=S(=O)(c1ccc(Cl)c(Cl)c1)N1CCc2c([nH]c3ccccc23)C1C(F)(F)F (stereo not given) 0.92%
O=c1[nH]c2c(=O)[nH]c(=S)[nH]c2nc1/C=C(\O)c1ccccc1 -4.76%
O=C(Nn1cnnc1)c1cccs1 1.09%
Cc1cc(NCc2cccnc2)no1 -4.99%
O=C(O)CCC(=O)Nc1ccccc1 0.27%
CSc1sc(C(N)=O)cc1C#N -2.28%
O=C(N/N=C/c1ccc(Cl)cc1Cl)/C(=C/c1cccs1)NC(=O)c1ccccc1 -7.21%
COc1ccc(OC)c(CCCc2cc(OC)ccc2OC)c1 -1.32%
